Screen size: about 5,500 compounds; about 2,000 (36%) were called active. Another 18% or so got no clear call; they are omitted. Rule as the data show it: active = normalized growth mostly below about 0.91 (no sharp cut-off); inconclusive = no clear call, values can overlap the other calls; inactive = mostly above about 0.92. The list shows a part of the results.
Test: chemical genetic growth profiling, strain panel (AID 1159580);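 also: tested at 20 µM; growth read once vehicle control cultures reached saturation at 30 °C; 1 = growth at the plate median or of vehicle wells; lower values mean less growth of the strain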
Settings: growth OD

Measured: normalized growth

ClC(Cl)=C(c1ccc(Cl)cc1)c1ccc(Cl)cc1
inactive: S. cerevisiae deletion strains, locus YJR075W, strain HOC1, active compounds read low 0.947 | S. cerevisiae deletion strains, locus YKL009W, strain mrt4, active compounds read low 0.995 | S. cerevisiae deletion strains, locus YKL085W, strain MDH1 (second series), active compounds read low 0.931 | S. cerevisiae deletion strains, locus YKL085W, strain MDH1, active compounds read low 0.931 | S. cerevisiae deletion strains, locus YKL160W, strain elf1, active compounds read low 0.998 | S. cerevisiae deletion strains, locus YKL190W, strain CNB1, active compounds read low 0.966 | S. cerevisiae deletion strains, locus YKR001C, strain vps1, active compounds read low 0.949 | S. cerevisiae deletion strains, locus YKR026C, strain gcn3, active compounds read low 1 | S. cerevisiae deletion strains, locus YKR091W, strain srl3, active compounds read low 0.985 | S. cerevisiae deletion strains, locus YLL001W, strain dnm1, active compounds read low 0.996 | S. cerevisiae deletion strains, locus YLL026W, active compounds read low 0.993 | S. cerevisiae deletion strains, locus YLL041C, strain sdh2, active compounds read low 0.991 | S. cerevisiae deletion strains, locus YLR027C, strain aat2, active compounds read low 1.01 | S. cerevisiae deletion strains, locus YLR058C, strain SHM2, active compounds read low 0.962 | S. cerevisiae deletion strains, locus YLR102C, strain apc9, active compounds read low 0.954 | S. cerevisiae deletion strains, locus YLR113W, strain HOG1, active compounds read low 0.979 | S. cerevisiae deletion strains, locus YLR221C, strain rsa3, active compounds read low 0.994 | S. cerevisiae deletion strains, locus YLR258W, strain gsy2, active compounds read low 0.985 | S. cerevisiae deletion strains, locus YLR262C, strain YPT6 (second series), active compounds read low 1.04 | S. cerevisiae deletion strains, locus YLR262C, strain YPT6, active compounds read low 0.652 | S. cerevisiae deletion strains, locus YLR268W, strain sec22, active compounds read low 0.969 | S. cerevisiae deletion strains, locus YLR320W, strain mms22, active compounds read low 0.967 | S. cerevisiae deletion strains, locus YLR330W, strain CHS5, active compounds read low 0.962 | S. cerevisiae deletion strains, locus YLR342W, strain FKS1 (second series), active compounds read low 0.879 | S. cerevisiae deletion strains, locus YLR342W, strain FKS1, active compounds read low 0.983 | S. cerevisiae deletion strains, locus YLR357W, strain rsc2, active compounds read low 1 | S. cerevisiae deletion strains, locus YLR370C, strain arc18, active compounds read low 0.996 | S. cerevisiae deletion strains, locus YLR371W, strain rom2, active compounds read low 0.953 | S. cerevisiae deletion strains, locus YLR384C, strain iki3, active compounds read low 0.987 | S. cerevisiae deletion strains, locus YLR418C, strain cdc73, active compounds read low 0.905 | S. cerevisiae deletion strains, locus YML016C, strain PPZ1, active compounds read low 0.946 | S. cerevisiae deletion strains, locus YML032C, strain rad52, active compounds read low 0.949 | S. cerevisiae deletion strains, locus YML120C, strain ndi1, active compounds read low 0.988 | S. cerevisiae deletion strains, locus YML124C, strain tub3, active compounds read low 0.942 | S. cerevisiae deletion strains, locus YMR058W, strain fet3, active compounds read low 0.996 | S. cerevisiae deletion strains, locus YMR078C, strain ctf18, active compounds read low 0.925 | S. cerevisiae deletion strains, locus YMR125W, strain sto1, active compounds read low 0.988 | S. cerevisiae deletion strains, locus YMR129W, active compounds read low 0.997 | S. cerevisiae deletion strains, locus YMR205C, strain PFK2, active compounds read low 0.959 | S. cerevisiae deletion strains, locus YMR223W, strain ubp8, active compounds read low 0.964 | S. cerevisiae deletion strains, locus YMR231W, strain pep5, active compounds read low 0.999 | S. cerevisiae deletion strains, locus YMR263W, strain SAP30, active compounds read low 0.96 | S. cerevisiae deletion strains, locus YMR307W, strain GAS1, active compounds read low 0.978 | S. cerevisiae deletion strains, locus YNL067W, strain RPL9B, active compounds read low 0.974 | S. cerevisiae deletion strains, locus YNL071W, strain lat1, active compounds read low 1 | S. cerevisiae deletion strains, locus YNL128W, strain TEP1, active compounds read low 0.973 | S. cerevisiae deletion strains, locus YNL153C, strain GIM3, active compounds read low 0.98 | S. cerevisiae deletion strains, locus YNL183C, strain NPR1, active compounds read low 0.986 | S. cerevisiae deletion strains, locus YNL209W, strain ssb2, active compounds read low 0.994 | S. cerevisiae deletion strains, locus YNL233W, strain BNI4, active compounds read low 0.981 | S. cerevisiae deletion strains, locus YNL248C, strain rpa49, active compounds read low 0.993 | S. cerevisiae deletion strains, locus YNL250W, strain rad50, active compounds read low 0.917 | S. cerevisiae deletion strains, locus YNL271C, strain bni1, active compounds read low 0.957 | S. cerevisiae deletion strains, locus YNL298W, strain CLA4, active compounds read low 0.953 | S. cerevisiae deletion strains, locus YNL322C, strain KRE1 (second series), active compounds read low 0.989 | S. cerevisiae deletion strains, locus YNL322C, strain KRE1, active compounds read low 0.963 | S. cerevisiae deletion strains, locus YNR049C, strain mso1, active compounds read low 0.994 | S. cerevisiae deletion strains, locus YNR052C, strain pop2, active compounds read low 0.954 | S. cerevisiae deletion strains, locus YOL006C, strain TOP1, active compounds read low 1.01 | S. cerevisiae deletion strains, locus YOL012C, strain htz1 0.487 | S. cerevisiae deletion strains, locus YOL147C, strain pex11, active compounds read low 0.946 | S. cerevisiae deletion strains, locus YOR001W, strain rrp6, active compounds read low 0.989 | S. cerevisiae deletion strains, locus YOR061W, strain CKA2, active compounds read low 0.957 | S. cerevisiae deletion strains, locus YOR069W, strain VPS5, active compounds read low 0.955 | S. cerevisiae deletion strains, locus YOR070C, strain gyp1, active compounds read low 1 | S. cerevisiae deletion strains, locus YOR080W, strain dia2, active compounds read low 0.988 | S. cerevisiae deletion strains, locus YOR083W, strain WHI5, active compounds read low 0.994 | S. cerevisiae deletion strains, locus YOR106W, strain vam3, active compounds read low 1 | S. cerevisiae deletion strains, locus YOR136W, strain idh2, active compounds read low 0.96 | S. cerevisiae deletion strains, locus YOR144C, strain elg1, active compounds read low 0.952 | S. cerevisiae deletion strains, locus YOR184W, strain ser1, active compounds read low 0.954 | S. cerevisiae deletion strains, locus YOR231W, strain MKK1, active compounds read low 1.04 | S. cerevisiae deletion strains, locus YOR265W, strain rbl2, active compounds read low 0.992 | S. cerevisiae deletion strains, locus YOR270C, strain vph1, active compounds read low 0.978 | S. cerevisiae deletion strains, locus YOR290C, strain snf2, active compounds read low 0.99 | S. cerevisiae deletion strains, locus YOR316C, strain cot1, active compounds read low 0.945 | S. cerevisiae deletion strains, locus YPL051W, strain arl3, active compounds read low 0.989 | S. cerevisiae deletion strains, locus YPL055C, strain LGE1, active compounds read low 0.983 | S. cerevisiae deletion strains, locus YPL078C, strain atp4, active compounds read low 0.991 | S. cerevisiae deletion strains, locus YPL106C, strain sse1, active compounds read low 0.991 | S. cerevisiae deletion strains, locus YPL240C, strain hsp82, active compounds read low 0.989 | S. cerevisiae deletion strains, locus YPL241C, strain CIN2, active compounds read low 0.973 | S. cerevisiae deletion strains, locus YPL256C, strain CLN2, active compounds read low 1.05 | S. cerevisiae deletion strains, locus YPR119W, strain clb2, active compounds read low 0.932 | S. cerevisiae deletion strains, locus YPR141C, strain kar3, active compounds read low 0.93 | S. cerevisiae deletion strains, locus YPR163C, strain tif3, active compounds read low 0.952 | S. cerevisiae deletion strains, locus YPR167C, strain met16, active compounds read low 0.942 | S. cerevisiae deletion strains, strain wtn01, active compounds read low 0.936 | S. cerevisiae strains, strain wild type, active compounds read low 0.958
active: S. cerevisiae deletion strains, locus YKL068W, active compounds read low 0.94 | S. cerevisiae deletion strains, locus YLR039C, strain RIC1, active compounds read low 0.637 | S. cerevisiae deletion strains, locus YNL307C, strain MCK1, active compounds read low 0.841

Reference: PubChem BioAssay AID1159580 (chemical genetic matrix, 2015)
